Assay outcomes: PubChem, National Center for Advancing Translational Sciences (NCATS)
HPGD inh: HPGD (human) dehydrogenase inhibition. purified HPGD, NADH fluorescence kinetic, PGE2 substrate. 150,000 compounds, 4.3% hits. P15428. Potency, µM, for the others: at the top dose activity change, negative = inhibition, most hits filed as inhibitors. AID 894; also: % is scaled to controls: 0 for no effect and ±100 for the full control effect
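20 nM HPGD preincubated 15 min at room temperature with compound in 50 mM Tris-HCl pH 8, 0.01% Tween 20. Started with 1 mM NAD+ and 30 uM prostaglandin E2; NADH fluorescence (360/450 nm) read 5 times over 30-s intervals, last minus first.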
JMJD2E inh: JMJD2E (human) inhibition | JMJD2E catalytic domain, FDH-coupled NADH fluorescence (FDH is formaldehyde dehydrogenase) | Potency, µM (highest dose often 57.1 µM), for the others: top-dose activity change, negative = inhibition, actives largely listed as inhibitors | 230,000 compounds, 1.6% hits | AID 2147;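 also: 0% = wells with enzyme and -100% = buffer wells without enzyme; nearly all actives have a fitted effect of over 50% in size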
ALDH1A1 block: blocks purified human ALDH1A1 activity | Purified ALDH1A1, NADH fluorescence, propionaldehyde substrate | Potency, µM (highest dose often 75.3 µM), for inactives: top-dose activity, negative = inhibition, actives largely listed as inhibitors | 220,000 compounds, 7.3% hits;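 also: plate controls were no enzyme wells and a reference inhibitor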
Target sequence (P00352 whole entry, looked up): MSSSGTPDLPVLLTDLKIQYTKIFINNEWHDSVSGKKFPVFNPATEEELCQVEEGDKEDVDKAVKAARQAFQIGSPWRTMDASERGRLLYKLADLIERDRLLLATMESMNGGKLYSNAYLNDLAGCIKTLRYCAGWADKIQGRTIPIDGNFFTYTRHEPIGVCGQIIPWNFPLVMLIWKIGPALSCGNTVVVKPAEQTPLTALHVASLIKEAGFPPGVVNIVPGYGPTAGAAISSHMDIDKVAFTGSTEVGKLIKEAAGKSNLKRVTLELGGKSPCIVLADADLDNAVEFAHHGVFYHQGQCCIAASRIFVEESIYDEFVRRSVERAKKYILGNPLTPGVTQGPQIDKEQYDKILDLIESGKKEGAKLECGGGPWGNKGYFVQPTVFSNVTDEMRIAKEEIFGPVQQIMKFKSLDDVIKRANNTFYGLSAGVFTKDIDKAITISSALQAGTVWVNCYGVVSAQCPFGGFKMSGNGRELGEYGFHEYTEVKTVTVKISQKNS
HTT aggregate: mutant huntingtin aggregation inhibition; PC12 HttQ103-GFP aggregates, Acumen cytometry, 40 h; Potency, µM (titrated, usually from 46.1 µM), inactives show at the highest dose activity change, negative = inhibition, actives largely listed as inhibitors; 220,000 compounds, 1.1% hits; AID 1688; active = well fitted curve in the direction sought with a large enough effect; inconclusive = small, poorly fitted or top-dose-only effect, or another doubt; inactive = no such curve, though single readings can be large; an effect the other way counts as inactive or inconclusive; also: % is scaled to controls: 0 for no effect and ±100 for the full control effect; nearly all actives have a fitted effect of over 60% in size
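PC12/HTTQ103-GFP, ecdysone-inducible; teb 100 nM; cpd qHTS titration; GFP aggregates read on laser cytometer, Ex 488/Em 500-530 nm.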
HTT cytoprotect: cytoprotection in Huntington HTT-Q103 PC12 cell model; PC12 HTT-Q103 induced, cytoprotection, ATP luminescence, 40 h; Potency, µM (highest dose often 56.4 µM), for the others: cytoprotection (ATP increase), hits mostly activators; 230,000 compounds, 0.14% hits; AID 1471; active = well fitted curve in the direction sought with a large enough effect; inconclusive = small, poorly fitted or top-dose-only effect, or another doubt; inactive = no such curve, though single readings can be large; an effect the other way counts as inactive or inconclusive; also: % of control where 0% means no effect; nearly all actives have a fitted effect of over 45% in size
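Readout: ATPlite luminescence (ATP level). Model: stable PC12, inducible Htt exon1 Q103-GFP. Inducer: tebufenozide, 100 nM final. Compounds: dose series. No G418 in medium.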
Lamin A splicing: changes lamin A minigene splicing in HeLa cells; 200,000 compounds, 0.01% hits; Potency, µM (highest dose often 46.1 µM), for inactives: top-dose ratio change, negative = inhibition, usual class: inhibitors; HeLa LMNA splicing GFP/RFP minigene ratio, 48 h; AID 1487; active = well fitted inhibition curve with a large enough effect in the signal ratio, with a control signal flat, not every such curve was filed as active; inconclusive = small, poorly fitted or top-dose-only effect, or effect the other way, or a change in a side signal; the % refers to the signal ratio; also: % is scaled to controls: 0 for no effect and ±100 for the full control effect
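S3 HeLa stable clones carrying a lamin A-EGFP splicing minigene plus DsRed2 were seeded at 600 cells/well in Opti-MEM with 2% FBS, pin-dosed and incubated 48 h at 37°C. Acumen cytometry (488 nm) gave the GFP/RFP total-intensity ratio.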
* = called active by the depositor; ? = inconclusive; nt = no result shown; [ ] = another dose, or the depositor's remark. In the library only some 9.2% were active in any assay of this set; here they are far more common. Unless noted, calls follow the shape of the dose curve; as a rule, active = well fitted inhibition curve with a large enough effect (not every such curve was filed as active); inconclusive = small, poorly fitted or top-dose-only effect, or another doubt; inactive = no such curve, though single readings can be large or run the other way. Potency is read from the fitted curve at half-maximal effect.

SMILES	HPGD inh	JMJD2E inh	ALDH1A1 block	HTT aggregate	HTT cytoprotect	Lamin A splicing
O=C(CN1CCCCC1)Nc1ccc(N2CCCCCC2)cc1	nt	?	?	11%[9.22 µM]	7%[10 µM]	?
Cc1cccc(/C=N\NC(=O)c2ccccc2-n2cccc2)c1	nt	6%	-6%	-1%	-22%	16%[46 µM]
Cc1cccc2c1N(C)C(=O)C2=O	nt	-3%	1.8µM*	-5%	-7%	nt
Nc1cc2nsnc2cc1Br	-16%	21%	7.9µM*	3%	6%	17%
O=C(COC(=O)CCC(=O)c1ccc(F)cc1)Nc1ccc(N2CCOCC2)cc1	18µM*	-5%	-10%	0%	-24%[10 µM]	0%
CC(=O)NC1=NC(=O)/C(=C/c2cn(C(C)=O)nc2-c2ccccc2)S1	nt	6%	10µM*	?	1%	?
CC12C(=O)N(Cc3ccco3)C(=O)C1C1c3ccccc3C2c2ccccc21 (centres undefined)	-21%	-3%	16µM*	16%	-4%	-4%
COCCc1nn2c(=O)cc(COC(=O)COc3ccccc3C)nc2s1	nt	nt	nt	nt	nt	9%[46 µM]
O=C(COc1ncnc2ccccc12)c1ccc(Cl)cc1	nt	-5%	-1%	10%	-25%	4%[46 µM]
S=C(NCCc1ccccc1)N1CCn2cccc2C1c1cccnc1 (centres undefined)	nt	-7%	?	-17%	-23%	-8%[46 µM]
CNC(=O)c1c(C)[nH]c(=S)c(C#N)c1-c1ccco1	nt	32µM*	nt	11%[9.22 µM]	16%[10 µM]	nt
CCOC(=O)c1c(NC(=O)C(=O)N/N=C/c2ccccc2OC)sc2c1CCCCC2	?	-1%	?	-7%	14%[10 µM]	-9%
CCN(CC)c1nn2c(=O)c(C(=O)NCc3ccc(F)cc3)cnc2s1	nt	nt	nt	nt	nt	11%[46 µM]
CCn1c(CNc2ccc(F)cc2)nnc1SCC(=O)OC1CCCCC1	16µM*	-10%	?	-7%	-5%	-2%
C=CCn1c(COc2ccccc2F)nnc1SCC(=O)c1c[nH]c2ccccc12	-13%	-10%	-1%	-24%	11%[1.9 µM]	?
Cc1ccc(N2C(=O)CC(Sc3ccccc3C(=O)O)C2=O)cc1 (centres undefined)	-6%	6%	0.71µM*	4%	3%[10 µM]	-5%
CCN(CC)CCN1C(=O)C(O)=C(C(C)=O)C1c1ccc(OC)c(OC)c1 (centres undefined)	-18%	-16%	18µM*	?	-4%	-2%
CC(C)(C)C(=O)[C@H](C(c1ccccc1)N1CCOCC1)N1CCOCC1 (some centres undefined)	-5%	nt	3%[13.5 µM]	nt	nt	nt
Oc1c(Br)cc(Br)c2cccnc12	-7%	20µM*	10%	?	-59%	nt
Cc1ccc(C(=O)CC(=O)c2cccc(F)c2)c(O)c1	14µM*	?	-4%	22µM*	37%	?
CCN(CC)C(=O)c1sc(NC(=O)c2cccnc2)c(C(=O)OC)c1C	20µM*	7%	?	-13%	-1%[10 µM]	-1%
Cc1sc2c(c1C)CN(Cc1ccco1)CN2C(=O)c1ccccc1	nt	nt	nt	nt	-10%[0.074 µM]	nt
O=C(/C=C/c1ccccc1)N1CCN(Cc2cc(=O)n3nc(-c4ccccc4Cl)sc3n2)CC1	nt	nt	nt	nt	nt	-7%[46 µM]
Cc1ncoc1C(=O)N1CCCC(C(=O)c2ccc(Oc3ccccc3)cc2)C1 (centres undefined)	nt	4%	2.8µM*	5%[9.22 µM]	3%[10 µM]	nt
Cc1oc2c(C)c(O)ccc2c(=O)c1-c1nncn1-c1ccccc1	nt	-1%	?	4%	-78%	-3%[46 µM]
SMILES	HPGD inh	JMJD2E inh	ALDH1A1 block	HTT aggregate	HTT cytoprotect	Lamin A splicing
CCn1c(=S)[nH]c2cc(S(=O)(=O)N3CCCCC3)ccc21	-20%	-9%	7.1µM*	?	-4%	?
O=C(CSc1nnc(Cc2ccccc2)n1Cc1ccco1)NC1CCCC1	-13%	-1%	22µM*	2%	-1%	18%
O=C(c1csnn1)N1CCC2(CC1)CN(c1cccc(-c3ccccc3)c1)C2	?	nt	?	nt	-18%	nt
N#CCCn1cc(/C=N/NC(N)=S)c(-c2ccccc2)n1	nt	13%	?	-10%	26%	45%[46 µM]
Cc1[nH]c2ccccc2c1C1=NNC(=Nc2ccc(F)cc2)SC1	-4%	-6%	20µM*	?	9%[10 µM]	?
O=C(COc1ccccc1)NNC(=S)NC(=O)c1ccc(Cl)cc1Cl	35µM*	0%	7.9µM*	-6%	-5%[10 µM]	?
Cc1c(Cl)c([N+](=O)[O-])nn1CCCC(=O)Nc1ccc(Cl)cc1Cl	-4%	-5%	?	8%	13%[10 µM]	-8%
Cc1cc(N2C(=O)NC(=O)CC2C)c(C)cc1C(C)C (centres undefined)	-3%	-1%	-2%	6%	nt	?
NC(=O)c1cc[n+](CC2=C(C(=O)O)N3C(=O)[C@@H](NC(=O)[C@@H](c4ccccc4)S(=O)(=O)[O-])[C@H]3SC2)cc1	-25%	?	-10%	nt	nt	-13%
CSC1=C(C#N)C2(CCCCC2)C(C(=O)Nc2ccccc2)=C(C)N1	nt	nt	nt	nt	-4%	nt
c1ccc(-c2nnc3n2CCCC3)cc1	14µM*	-1%	2%	3%	13%	3%
COC(=O)c1cccc(-n2c(C)cc(C=O)c2C)c1C	-11%	0%	0.63µM*	24%	11%[10 µM]	1%
CC(C)Cc1csc(NC(=O)c2ccccc2Cl)c1C(=O)O	14µM*	-12%	?	2%	-15%[10 µM]	?
